M1 antag: M1 muscarinic receptor (rat) antagonism | P08482 | CHO-M1 cells, Fluo-4 calcium, ACh EC80 antagonist mode; active compounds read low | B-score at 10 µM | 3.4% of 64,000 active;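 active = calcium fluorescence response, raw or row-and-column corrected B-score, differing from the plate sample mean either way at a set confidence level, mostly lower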
M1 agonist: activates the M1 muscarinic receptor. B-score at 10 µM. CHO-M1 cells, Fluo-4 calcium fluorescence, agonist mode; active compounds read high. 3% of 64,000 active;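 active = fluorescence rise, raw or as B-score row- and column-corrected plate score, outside the 99.7% band of its plate's samples, either direction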
FXIIa inh mix: blocks human factor XIIa in pooled compound mixtures; 0.2% of 62,000 active; purified FXIIa, fluorogenic substrate; P00748; inhibition, % at 5 µM
DAT uptake mod: changed human dopamine transporter uptake under cocaine IC80; LLC-PK1 hDAT cells, [14C]-dopamine uptake with cocaine IC80; actives deviate in either direction; AID 449768; 1.3% of 110,000 active; Q01959; B-score at 10 µM;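 active = Z score or B-score, a plate-position-corrected score, falls beyond the plate's 99.7% confidence bounds, in either direction; inactive = both scores lie inside the 99.7% bounds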
D1 allo mod: allosteric modulators of human D1 dopamine receptor; P21728; HEK293 D1, CRE-luciferase, dopamine EC30 potentiation; actives deviate in either direction; B-score at 10 µM; 5.9% of 58,000 active;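 active = luminescence count or its row- and column-corrected plate score outside the 99.7% band of the plate's sample wells, on either side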
FXIa mix inh: inhibitors of human coagulation factor XIa, pooled mixtures. purified FXIa, fluorogenic substrate. inhibition, % at 5 µM. 0.19% of 62,000 active;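 note: each value is inhibition by a whole ten-compound pool holding the compound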
Target sequence (P03951 19-387 limits assumed): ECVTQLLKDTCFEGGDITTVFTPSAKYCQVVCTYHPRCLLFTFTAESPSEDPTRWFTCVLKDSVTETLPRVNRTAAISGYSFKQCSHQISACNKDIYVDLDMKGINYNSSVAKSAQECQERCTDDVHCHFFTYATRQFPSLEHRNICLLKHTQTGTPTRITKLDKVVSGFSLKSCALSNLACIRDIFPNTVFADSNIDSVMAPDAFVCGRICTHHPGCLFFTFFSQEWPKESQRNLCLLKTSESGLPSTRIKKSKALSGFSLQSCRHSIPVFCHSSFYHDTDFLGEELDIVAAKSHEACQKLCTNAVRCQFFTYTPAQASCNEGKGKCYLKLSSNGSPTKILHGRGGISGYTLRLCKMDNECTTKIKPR
Target sequence (P03951 388-625 limits assumed): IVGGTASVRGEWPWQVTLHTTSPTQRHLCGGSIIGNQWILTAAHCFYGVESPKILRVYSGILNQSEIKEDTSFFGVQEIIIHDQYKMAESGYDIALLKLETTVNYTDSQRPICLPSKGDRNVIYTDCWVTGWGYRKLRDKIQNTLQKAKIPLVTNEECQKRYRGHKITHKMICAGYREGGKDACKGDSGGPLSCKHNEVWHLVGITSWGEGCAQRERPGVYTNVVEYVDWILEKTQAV
M1 antag confirm: confirmation of rat M1 muscarinic receptor antagonists | shares compounds with M1 antag | CHO-M1 cells, Fluo-4 calcium, ACh EC80 antagonism; active compounds read low | calcium response (max-min fluorescence) at 10 µM | 43% of 1,700 active;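 active = calcium response below the same-plate mean of wells given acetylcholine alone at its 80%-effect dose, minus 3 SD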
mGluR4 antag: acts on human mGluR4 in M1 antagonist selectivity test; shares compounds with M1 antag; 0.9% of 1,700 active; fluorescence response (max-min) at 10 µM; CHO-mGluR4 calcium flux, Fluo-4 fluorescence, glutamate EC80; active compounds read low; AID 678;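 active = fluorescence response below the plate's average for near-maximal glutamate wells, less 3 SD of those wells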;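 note: raw unnormalized fluorescence span taken in the window right after glutamate addition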
A number is an active result; i = inactive; nt = no result given. In the library only some 7.4% were active in any assay of this set; here they are far more common. Cut-off read from the data, not from the text of the source, unless noted: active = inhibition above about 20% (passing the limit was not always enough); inactive = the rest.

SMILES | M1 antag | M1 agonist | FXIIa inh mix | DAT uptake mod | D1 allo mod | FXIa mix inh | M1 antag confirm | mGluR4 antag
COC(=O)c1cccc(S(=O)(=O)N2CCCCC2)c1 | i | i | i | i | i | i | nt | nt
O=C(Nc1ccc(S(=O)(=O)N2CCCc3ccccc32)cc1)C1CCCO1 (configuration not stated) | -9.7 | i | i | i | i | i | 29 | i
Oc1c(C(c2ccco2)N2CCN(C(c3ccccc3)c3ccccc3)CC2)sc2ncnn12 (configuration not stated) | -3.4 | i | i | i | i | i | 512 | i
Cc1ccc(CNC(=O)C2CCC(CNc3c(N4CCOCC4)c(=O)c3=O)CC2)cc1 (configuration not stated) | nt | nt | nt | i | nt | nt | nt | nt
CCN1CCN(c2nc3ccccc3nc2C(C#N)C(=O)OCc2ccccc2)CC1 (configuration not stated) | i | i | nt | i | i | nt | nt | nt
CCCCOc1ccc(NC2=NC3(CCCCC3)N=C(N)N2)cc1 | -2.3 | i | nt | i | i | nt | i | i
CNC(=O)c1cc2c(=O)n3cc(C)ccc3nc2n(Cc2ccco2)c1=N | i | i | i | nt | i | i | nt | nt
Cc1cc(SCC#N)n2nc(C)c(-c3ccc(Cl)cc3)c2n1 | nt | nt | nt | i | nt | nt | nt | nt
CN(C)CCSc1nc(N)c2c3c(sc2n1)CN(C)CC3 | -6.2 | i | i | i | i | i | 545 | i
CCCCNC(=O)c1cc2n(n1)C(C(F)(F)F)CC(c1ccccc1)N2 (configuration not stated) | i | i | nt | i | nt | nt | nt | nt
Clc1ccc(CSC2=NCCCN2)cc1Cl | -4 | i | i | i | i | i | 355 | i
Cc1noc(/C=C/N(C)C)c1S(=O)(=O)N1CCCC(C(=O)NC2CCCCC2)C1 (configuration not stated) | -2.3 | i | i | i | i | i | i | i
O=C(CN1CCCC1)N1CCCc2c1c(=O)oc1ccc(OCc3ccccc3)cc21 | -2.5 | i | i | 2.2 | i | i | 384 | i
CCCCc1c(C(=O)O)cc(OC)cc1C(=O)O | i | i | i | i | i | i | nt | nt
C=CCn1c(SCC(=O)N2CCc3ccccc3C2)nc2sc(C)cc2c1=O | nt | nt | nt | i | nt | nt | nt | nt
CCCSc1nc(N)c2c3c(sc2n1)CN(C)CC3 | -3.9 | i | i | nt | i | i | 485 | i
COCCCNC(=O)c1ccc2c(=O)n(CC3CCCO3)c(=S)[nH]c2c1 (configuration not stated) | nt | nt | nt | i | nt | nt | nt | nt
COc1ccccc1NC(=O)Cc1noc(CSc2nnc(N)s2)n1 | nt | nt | nt | i | nt | nt | nt | nt
CCCCN1CN=C(Nc2nc3ccccc3o2)NC1 | nt | nt | nt | i | nt | nt | nt | nt
COc1ccc(C(=O)N2CCN(Cc3cc(OC)c(O)c(OC)c3)CC2)cc1OC | i | i | nt | i | i | nt | nt | nt
Cn1c(Cn2c(=O)sc3ccccc32)nnc1SCC(=O)NC1CCCCC1 | i | i | i | i | nt | i | nt | nt
Cc1cccnc1NC(=O)c1c(O)c2ccccc2n(C)c1=O | i | i | i | i | i | i | nt | nt
Cc1ccc(C(C(=O)NC2CCCC2)N(Cc2cccnc2)C(=O)c2snc(C(N)=O)c2N)o1 (configuration not stated) | -0.32 | i | i | i | i | i | i | i
CCc1nn(CC(=O)NCCCN2CCCC2=O)c(=O)c2cc3sccc3n12 | i | i | i | i | i | i | nt | nt
Cc1cc(C)n2nc(Nc3ccccc3)cc2n1 | i | i | i | i | i | i | nt | nt
SMILES | M1 antag | M1 agonist | FXIIa inh mix | DAT uptake mod | D1 allo mod | FXIa mix inh | M1 antag confirm | mGluR4 antag
CCN(CC)C(=O)C(C)N(C#N)c1nc(NC(C)C)nc(NC(C)C)n1 (configuration not stated) | i | i | i | i | i | i | nt | nt
COC(=O)c1ccccc1NC(=O)CN1CCN(C23CC4CC(CC(C4)C2)C3)CC1 | -11 | i | i | i | i | i | 393 | i
CN1CCN(c2ncnc3c2[nH]c2ccc(F)cc23)CC1 | -6.2 | i | i | i | nt | i | i | i
CN(CC(=O)N1CCCc2c1c(=O)oc1ccc(O)cc21)Cc1ccccc1 | -6.5 | i | i | i | i | i | 467 | i
N#Cc1cn(Cc2ccccc2)c2ccccc12 | -1.9 | i | i | i | i | i | i | i
c1ccc2c(c1)[nH]c1c(N3CCCC3)ncnc12 | -5.4 | i | i | i | i | i | 405 | i
CCNCCOC(c1ccccc1)c1ccccc1 | nt | nt | nt | i | nt | nt | nt | nt
O=C(O)c1[nH]c2ccc(Cl)cc2c1CC(=O)N1CCN(C(=O)c2ccco2)CC1 | i | i | i | i | i | i | nt | nt
COc1ccc(C(C(=O)NC2CCCC2)N(C(=O)c2snc(-c3ccc(F)cc3)c2N)c2cccc(F)c2)cc1 (configuration not stated) | nt | nt | nt | i | nt | nt | nt | nt
Cc1ccc(NC(=O)c2cc(S(=O)(=O)Nc3ccc(C)cc3)cs2)cc1 | nt | nt | nt | i | nt | nt | nt | nt
Cc1ccc2c(c1C)NC(C(=O)O)C1CC=CC21 (configuration not stated) | i | i | i | i | i | i | nt | nt
c1ccc2c(c1)[nH]c1c(N3CCSCC3)ncnc12 | -2.9 | i | nt | nt | nt | nt | i | i
COC(=O)c1c(C)oc2cc(Br)c(OCC(=O)C(C)(C)C)cc12 | -1.9 | i | i | i | i | i | i | i
Cc1cc2ncn(C(=O)c3c(-c4ccccc4Cl)noc3C)c2cc1C | -5.5 | i | i | i | i | i | 264 | i
CCOc1ccc2nc(N3CCC(C(=O)N4CCN(C5CCCCC5)CC4)CC3)sc2c1 | -2.9 | i | i | i | i | i | 378 | i
CCN(CC)C(=O)COc1ccc(-c2nnc(N3CCCCC3)c3ccccc23)cc1 | -2.9 | i | i | i | i | i | 531 | i
C=C(C)C1CC=C(CN2CCC(C(=O)OCC)CC2)CC1 (configuration not stated) | -3.7 | i | i | i | i | i | 422 | i
COC(=O)CCCc1nc2ccccc2s1 | -2.5 | i | i | i | i | i | i | i
CCC1=C2CC[C@H]3C(=O)N(C)C(=O)[C@H]3[C@H]2[C@@]2(Cc3ccccc3)C(=NCC(=O)OC)OC(=O)N2C1=O | nt | nt | nt | i | nt | nt | nt | nt
CCOC(=O)c1c(C)n(C)c2ccc(O)c(CN3CCC(C)CC3)c12 | -2 | i | i | i | i | i | i | i
COC(=O)NCCOC(=O)N(O)c1ccc(Br)cc1 | nt | nt | i | i | nt | i | nt | nt
Cc1ccc(S(=O)(=O)N2CCOCC2)cc1C(=O)NCc1cccnc1 | nt | nt | nt | i | nt | nt | nt | nt
CCCOc1ccc2oc(=O)c3c(c2c1)CCCN3C(=O)CN1CCCC(C(=O)OCC)C1 (configuration not stated) | -4.9 | i | i | i | i | i | 440 | i
COc1ccc(NC(=O)Cn2cc(C(=O)c3ccco3)c3ccccc32)cc1 | nt | nt | nt | i | nt | nt | nt | nt
COCCCNC(=O)CSC1=Nc2ccccc2C2=NC(CC(=O)NCc3ccccc3)C(=O)N12 (configuration not stated) | -2.5 | i | i | i | i | i | i | i
CN(C)C(=O)CSc1nnc(-c2cc(-c3cccs3)nc3ccccc23)o1 | -3.7 | i | i | i | i | i | i | i

Bioassay records: PubChem, several laboratories
